# AmpC detergent: qHTS Inhibitors of AmpC Beta-Lactamase (assay with detergent); P00811; AmpC hydrolysis of nitrocefin, absorbance 480 nm, 0.01% Triton; Potency, µM (top dose mostly 114 µM), inactives show at the top dose activity change, negative = inhibition, actives largely listed as inhibitors; hit rate 0.041% among 370,000; AID 485294, 2010;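 further: potency means the concentration at half of the fitted maximal effect; 0% = no-compound wells and -100% = no-enzyme wells; nearly all actives have a fitted effect of over 25% in size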
# Target sequence (P00811 whole entry, looked up): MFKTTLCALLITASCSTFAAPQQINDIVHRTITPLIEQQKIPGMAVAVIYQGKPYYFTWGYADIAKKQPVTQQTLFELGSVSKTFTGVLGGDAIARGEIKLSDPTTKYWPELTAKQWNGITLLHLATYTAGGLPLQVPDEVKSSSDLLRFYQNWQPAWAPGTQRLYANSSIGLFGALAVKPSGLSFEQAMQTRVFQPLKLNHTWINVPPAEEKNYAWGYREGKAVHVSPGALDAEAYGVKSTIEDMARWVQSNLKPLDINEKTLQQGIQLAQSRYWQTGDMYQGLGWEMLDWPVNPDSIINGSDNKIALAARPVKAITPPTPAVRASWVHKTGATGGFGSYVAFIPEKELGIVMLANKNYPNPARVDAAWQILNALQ
#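 20 mM phosphate pH 7.0 + 0.01% (detergent screen) or 0.0001% Triton X-100; 5.3 nM AmpC reagent; cpd preinc 15 min RT; nitrocefin (800 uM stock) to start; A480 q20 s × 4 min; Activity was normalised to no-enzyme and no-compound control wells.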
# AmpC inh no detg: qHTS Inhibitors of AmpC Beta-Lactamase (assay without detergent); hit rate 0.52% among 330,000; AmpC nitrocefin hydrolysis, absorbance 480 nm, 0.0001% Triton; AID 485341, 2010; Potency, µM (series often up to 57.1 µM), for the others: top-dose activity change, negative = inhibition, hits mostly inhibitors;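 further: potency means the concentration at half of the fitted maximal effect; plate controls were no compound for no effect and no enzyme for full effect; nearly all actives have a fitted effect of over 20% in size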
#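 20 mM phosphate pH 7.0 + 0.01% (detergent screen) or 0.0001% Triton X-100; 5.3 nM AmpC reagent; cpd preinc 15 min RT; nitrocefin (800 uM stock) to start; A480 q20 s × 4 min; Activity was normalised to no-enzyme and no-compound control wells.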
# SARS PLpro yeast: qHTS of Yeast-based Assay for SARS-CoV PLP; S. cerevisiae expressing SARS-CoV PLpro, growth rescue; Potency, µM (series often up to 32.9 µM), for inactives: at the top dose activity, positive = growth rescue, actives largely listed as activators; AID 485353, 2010; hit rate 0.19% among 330,000; calls by dose curve; further: potency means the concentration at half of the fitted maximal effect; 0% is about no effect; nearly all actives have a fitted effect of over 55% in size
# Cycloheximide cs: Cycloheximide Counterscreen for Small Molecule Inhibitors of Shiga Toxin; hit rate 12% among 300,000; cell reporter, cycloheximide protein synthesis inhibition counterscreen; max response, %; in the data active means max response mostly above about 13%, no sharp cut-off; inactive means mostly below about 14%; further: read at 38.3 µM for the half of the compounds with a filed dose; 0% is about no effect
# Shiga inhibitor: A qHTS for Small Molecule Inhibitors of Shiga Toxin | Vero cells, Shiga toxin protein synthesis inhibition reporter | hit rate 9.2% among 290,000 | inhibition, % at 38.7 µM; in the data active means inhibition mostly above about 28%, no sharp cut-off; inactive means mostly below about 43%; further: 0% is about no effect
# AMA1-RON2 inh: qHTS for Inhibitors of AMA1-RON; Towards Development of Antimalarial Drug Lead: Primary Screen; Plasmodium falciparum AMA1 (3D7) - RON2 peptide interaction; AlphaScreen AMA1-biotinylated RON2 peptide binding; Potency, µM (titrated, usually from 58.2 µM), for the others: at the top dose activity change, negative = inhibition, most hits filed as inhibitors; hit rate 0.2% among 360,000; AID 720542, 2013;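 further: potency means the concentration at half of the fitted maximal effect; 0% = vehicle wells and -100% = peptide control; nearly all actives have a fitted effect of over 45% in size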
#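 AMA1 (3D7) with his tag at 25 nM final met compounds first, then biotinylated RON2 peptide at 25 nM; detection used donor plus acceptor beads, 10 µg/mL apiece, read by AlphaScreen after 30 min at room temperature.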
# * = called active by the depositor; ? = inconclusive; . = not tested or not shown; [ ] = another dose, or the depositor's remark. This excerpt belongs to a sample that is enriched for hits. Unless noted, the call rests on the fitted dose curve; in most records, active means well fitted curve in the direction sought with a large enough effect; inconclusive means small, poorly fitted or top-dose-only effect, or another doubt; inactive means no such curve, though single readings can be large; an effect the other way counts as inactive or inconclusive.
SMILES,AmpC detergent,AmpC inh no detg,SARS PLpro yeast,Cycloheximide cs,Shiga inhibitor,AMA1-RON2 inh
CC1CCN(c2ccc(NC(=O)c3cccnc3)cc2)CC1,-11%,3%,-3%,33*,55*,3%
CN(Cc1cccc2cnccc12)C(=O)c1cc(COc2ccc(F)cc2Cl)on1,?,78%,17%,23*,32,4%
COc1cccc(CNC(=O)Cn2cccc2C(=O)c2ccccc2C)c1,3%,6%,-3%,21*,60,4%
COC(=O)N/N=C/c1ccc(-c2ccc(Cl)cc2Cl)o1,2%,-33%,-3%,11*,26,-3%
COc1ccc(-c2cc3c(=O)n(CC(=O)NCc4cccnc4)ncn3n2)cc1,-10%,-12%,7%,28*,37*,33%
O=C(Nc1ccc2snnc2c1)N1CCOCC1,-12%,-7%,0%,-5,-2,-1%
CCOc1ccc(NC(=O)CCC(=O)N/N=C/c2ccc3c(c2)OCO3)cc1,-6%,-13%,1%,23*,28,-8%
Nc1cccc(C(=O)c2ccccc2C(=O)O)c1,.,.,.,.,.,0%
COC(=O)c1ccccc1NC(=S)NC(C)=O,-5%,-19%,0%,-2,-4,-5%
Cc1ccc(-c2cnn(-c3ccccc3)c2N)cc1,-11%,-27%,-4%,32*,41*,0%
Cc1ccc(-n2nc3ccc(NC(=O)c4oc5ccc(C)cc5c4C)cc3n2)cc1,13%,.,.,.,.,.
Cc1sc2c(c1C)CN(Cc1ccncc1)CN2C(=O)c1ccco1,4%,86%,-6%,41*,64*,2%
C=CCn1c(C)cc(C(=O)CSc2nc3ccccc3c(=O)[nH]2)c1C,1%,-22%,-9%,63*,90*,0%
COc1ccccc1/C=C\C=N\NC(=O)CCn1nnc2ccccc21,0%,-32%,3%,1,-5,21%
C=CCN1CCCC1CNC(=O)c1cc2[nH]nnc2cc1OC (stereo not drawn),-20%,-13%,.,.,.,0%
N#Cc1nc(COc2ccc(F)cc2)oc1N1CCCCC1,3%,17%,-1%,27*,65,1%
Cc1ccc(C(C(=O)NCc2ccco2)N(C(=O)CNC(=O)c2cccs2)c2c(C)cc(C)cc2C)cc1 (stereo not drawn),4%,2%,2%,29*,35,5%
N#C[C@@H]1[C@@H]2C(=O)N(c3ccc4c(c3)OCCO4)C(=O)[C@@H]2C2c3ccccc3C=CN21 (stereo partly drawn),?,-19%,-13%,16,30*,.
Clc1ccc(OCCSc2ncccn2)c(Br)c1,7%,-16%,-4%,41*,118*,33%
COc1cc(NC(=O)c2cc3c(Cl)nc4ccccc4c3s2)cc(OC)c1OC,-2%,?,29%,6,-12,27%
COc1ccc(OC)c(S(=O)(=O)N(C)CC(=O)N2CCN(c3ccccc3F)CC2)c1,-2%,68%,-4%,-2,-2,11%
C=C(C)CNC(=O)c1ccc(OC2CCN(S(=O)(=O)N(C)C)CC2)cc1,8%,25%,-2%,20*,11,2%
Cc1nn(CCCC(=O)N2CCN(c3ccc(F)cc3)CC2)c(C)c1[N+](=O)[O-],-1%,57%,-8%,-11,-8,0%
CC(C)NC(=O)N(C)C[C@@H]1OCc2ccccc2-c2c(n(C)c3ccccc23)C(=O)N([C@@H](C)CO)C[C@@H]1C,.,.,.,.,.,-7%
COc1ccc(C(=O)OC(C)CN2CCN(C)CC2)cc1OC (stereo not drawn),-1%,-12%,4%,4,10,-8%
O=C(N/N=C/c1cc(Br)cs1)c1c[nH]c2ccccc12,9%,-48%,-3%,44*,62*,2%
CC1(C)CC(=O)C=C(NNC(=O)c2ccccc2O)C1,-5%,-49%,-4%,-2,-16,48%
Cc1nc(-c2coc3cc(O)c(C)cc3c2=O)cs1,0%,-19%,-10%,21*,39,-10%
CC1(C)CC(=O)c2cnc(NC(=O)CCc3ccccc3)nc2C1,5%,-17%,2%,0,-4,-15%
CCOC(=O)Cc1csc(NC(=O)c2ccc(C)o2)n1,0%,-21%,1%,22*,52*,4%
